# Screening data as filed in PubChem BioAssay.
# Compounds with a hit are over-represented: about 14% of the library has one in this group of screens.
# HCMV inh – qHTS Assay for inhibitors of the human cytomegalovirus (HCMV); HFF cells, HCMV-luciferase reporter, 72 h; stronger effect = lower value; activity change, negative = inhibition, % at 57.5 µM; 4.5% of 410,000 active; in the data active = activity change below about -60%; inconclusive = no clear call, values can overlap the other calls; inactive = above about -39%
#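 After 16 h attachment at 37C, HFF cells received test compound and HCMV-luciferase (1 PFU/cell); reporter luminescence read 72 h later, data normalized against buffer-only and known inhibitor Salinomycin.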
# HCV inhibitor – qHTS Assay for Inhibitors of Hepatitis C Virus (HCV) | Huh7.5.1 HCVcc-Cre infection, luciferase reporter, 44 h | Potency, µM (highest dose often 41.8 µM), for inactives: at the highest dose activity change, negative = inhibition, hits mostly inhibitors | 3.4% of 340,000 active | AID 651820, 2012; also: potency is read from the fitted curve at half-maximal effect
#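 Infectious HCVcc-Cre (~0.5 moi) was added to cells just after compound, with cells seeded 4 h earlier at 1,000 per well. Luciferase activity after 44 h culture reported infection; substrate was incubated 15 min at room temperature before reading.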
# Pf growth 96h – Primary qHTS for delayed death inhibitors of the malarial parasite plastid, 96 hour incubation | Potency, µM (highest dose often 28.7 µM), without a hit: at the top dose activity change, negative = inhibition, usual class: inhibitors | AID 504834, 2011 | 6.9% of 320,000 active | P. falciparum luciferase reporter growth, 96 h; also: potency is read from the fitted curve at half-maximal effect
#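 Two-generation exposure (96 h) targets delayed-death phenotype. Reporter parasites carrying integrated firefly luciferase, in red cells at 2% hematocrit and 0.05% parasitemia final, kept at 37 C, 5% CO2; luminescence loss indicates inhibition.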
# MARV entry inh – qHTS for inhibitors of binding or entry into cells for Marburg Virus; Potency, µM (titrated, usually from 37.8 µM), inactives show top-dose activity change, negative = inhibition, hits mostly inhibitors; Marburg virus pseudotyped entry inhibition, cell reporter; AID 540276, 2011; 1.8% of 300,000 active; calls by dose curve; tested in HEK293 cells; also: potency is read from the fitted curve at half-maximal effect
# Lassa entry inh – qHTS for Inhibitors of binding or entry into cells for Lassa Virus | 1.2% of 300,000 active | Lassa virus pseudotype entry inhibition, cell reporter | AID 540256, 2011 | Potency, µM (titrated, usually from 37.9 µM), inactives show at the top dose activity change, negative = inhibition, most hits filed as inhibitors; calls by dose curve; tested in HEK293 cells; also: potency is read from the fitted curve at half-maximal effect; nearly all actives have a fitted effect of over 50% in size
# Pf growth 48h – Primary qHTS for delayed death inhibitors of the malarial parasite plastid, 48 hour incubation; P. falciparum luciferase growth in erythrocytes, 48 h; Potency, µM (series often up to 28.7 µM), inactives show at the top dose activity change, negative = inhibition, most hits filed as inhibitors; 5.9% of 310,000 active; AID 504832, 2011; also: potency is read from the fitted curve at half-maximal effect
#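 Luciferase-expressing P. falciparum in infected erythrocytes (2% hematocrit, 0.1% parasitemia final) in RPMI 1640/0.5% Albumax were exposed to compound for 48 hours at 37 C, 5% CO2; growth read as luminescence.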
# Starred values were filed as active, the others as inactive; ? = inconclusive; nt = not tested or not shown; [ ] = dose if it differs, or a comment. Unless noted, calls follow the shape of the dose curve; as a rule, active = well fitted inhibition curve with a large enough effect; inconclusive = small, poorly fitted or top-dose-only effect, or another doubt; inactive = no such curve, though single readings can be large or run the other way. % is scaled to controls: 0 for no effect and ±100 for the full control effect.
SMILES,HCMV inh,HCV inhibitor,Pf growth 96h,MARV entry inh,Lassa entry inh,Pf growth 48h
Cn1cnc([N+](=O)[O-])c1S(=O)(=O)Oc1ccc(Cl)cc1,17.6,?,nt,11.2µM*,?,nt
Cc1cc(C)n(-c2cc(N3CCN(C(=O)c4ccc(C(C)(C)C)cc4)CC3)ccc2[N+](=O)[O-])n1,-28.4,?,9.28µM*,?,-18.9%,4.65µM*
CCCCCCC(N)CC(=O)O (stereo not drawn),8.9,11.7%,nt,20.9%,11.9%,6.4%
COC(=O)N/N=C/c1ccc([N+](=O)[O-])o1,-4.9,-5.8%,11.7µM*,2.7%,-6.2%,13.1µM*
COC(=O)c1sc2cc([N+](=O)[O-])cc(SCC(C)C)c2c1N,-63.5*,-21.9%,-23.7%,16.7%,-19.2%,42.4%
CC(=O)c1cccc(NC(=O)Nc2ccccc2)c1,8.3,-9.9%,-2.4%,?,1.6%[46.1 µM],54.3%
O=C(c1ccc([N+](=O)[O-])cc1)N(c1ccccn1)c1ccccn1,-17.9,13.3%,-16.1%,9.3%[46.1 µM],23.0%,9.4%
Cc1ccccc1CNC(=O)c1nn(-c2ccccc2F)nc1CO,-12.6,nt,nt,17.0%[46.1 µM],18.8%[46.1 µM],nt
COc1ccc(-c2nc(CSc3nc4ncccc4[nH]3)c(C)o2)cc1OC,26.0,nt,nt,nt,28.8%[46.1 µM],nt
CC1=NN(/C(=N\c2nnc(C)s2)Nc2ccc(C)cc2)[C@H](c2ccc(C)cc2)S1,-24.2,-23.9%,?,?,-6.9%,10.4µM*
O=C(Nc1ccc(N2CCN(C(=O)c3cccs3)CC2)cc1)c1ccc([N+](=O)[O-])o1,nt,nt,9.28µM*,nt,nt,?
CC(=O)Nc1ccc(NC(=O)Cc2ccc(S(=O)(=O)N3CCCCC3)cc2)cc1,0.6,-21.2%,?,6.1%,?,?
CCOC(=O)N1CCN(C(=O)c2ccc3nc(N4CCCCC4)sc3c2)CC1,10.5,-9.6%,10.4µM*,-1.5%,-2.2%,-2.9%
COC(=O)c1ccc2c(=O)n(Cc3ccco3)c(SCC(=O)Nc3ccc(C)c(Cl)c3)nc2c1,-63.1*,9.7%,nt,?,?,?
COc1ccc(OC)c(NC(=O)CC2SC(=N)N(c3ccccc3)C2=O)c1 (stereo not drawn),-34.5,?,2.1%,-8.4%[46.1 µM],nt,-9.9%
N#Cc1cc(Sc2ccccn2)c(Sc2ccccn2)cc1C#N,18.6,-17.2%,33.7%,-9.4%,-14.0%,9.2%
C[C@@H]1CN([C@@H](C)CO)C(=O)CCCn2cc(nn2)CO[C@H]1CN(C)C(=O)Nc1ccc(N2CCN(C)CC2)cc1,5.8,nt,nt,nt,nt,nt
CCc1oc2ccccc2c1C(=O)c1cc(I)c(O)c(I)c1,nt,nt,1.9µM*,nt,nt,-15.0%
O=S1(=O)C=CCN1C1CCCC1,nt,nt,nt,nt,7.2%[46.1 µM],nt
O=C(/C=C/NNC(=O)c1cccc(Br)c1)c1cccc(Br)c1,26.9,?,nt,-22.6%,-9.5%,9.28µM*
O=C(CN1CCN(CC(=O)Nc2ccccn2)CC1)Nc1ccccn1,-8.3,-24.0%,?,3.1%,5.0%,1.0%
CC(=O)C1(C)C(=O)N(c2ccc(F)cc2)C(=O)N1c1ccc(F)cc1 (stereo not drawn),-34.5,9.4%,nt,1.9%,18.1%,nt
Cc1ccccc1-c1nc(CN2CCC(C(=O)NCCc3ccccc3)CC2)c(C)o1,13.7,nt,nt,20.5%[46.1 µM],-23.1%[46.1 µM],nt
Cc1ccc2cc3c(NC(=O)c4ccco4)nn(C)c3nc2c1,-37.9,?,8.28µM*,-42.6%,?,?
CC(=O)Nc1ccc(NC(=O)c2nc(S(=O)(=O)Cc3ccccc3)ncc2Cl)cc1,-86.3*,-19.7%,?,nt,nt,43.1%
CCCC(C)C(=O)Nc1nc(C)c(-c2csc(Nc3ccccc3OC)n2)s1 (stereo not drawn),0.6,?,9.28µM*,nt,nt,?
